Bioassay records as filed in PubChem.
An excerpt weighted towards active compounds, which were near 2.4% of everything screened.
Cruzain noTriton: blocks cruzain activity in detergent-free assay. P25779. purified cruzain, Z-FR-AMC fluorescence, no detergent. Potency, µM, usual class: inhibitors. 2.3% of 200,000 active; also: nearly all actives have a fitted effect of over 40% in size
Target sequence (P25779 123-467 limits assumed): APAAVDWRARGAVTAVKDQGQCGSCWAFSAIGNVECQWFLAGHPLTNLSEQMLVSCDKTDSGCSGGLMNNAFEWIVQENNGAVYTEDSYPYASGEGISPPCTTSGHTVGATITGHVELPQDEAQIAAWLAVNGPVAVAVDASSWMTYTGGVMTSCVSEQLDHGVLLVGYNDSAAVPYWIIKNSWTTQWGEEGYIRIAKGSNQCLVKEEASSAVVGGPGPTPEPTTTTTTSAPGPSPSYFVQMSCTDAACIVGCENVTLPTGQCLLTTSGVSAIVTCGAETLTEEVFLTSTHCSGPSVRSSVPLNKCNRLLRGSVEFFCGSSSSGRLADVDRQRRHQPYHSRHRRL
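Purified cruzain at 1.5 nM, pre-incubated 15 min with compound at room temperature in 100 mM sodium acetate pH 5.5, 5 mM DTT, 0.00005% Triton X-100. Reaction started with 2 uM Z-FR-AMC; AMC fluorescence increase over 60 s gives rate.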
Cruzain Triton: cruzain (T. cruzi) inhibition with detergent. AID 1478. purified cruzain, Z-FR-AMC fluorescence, 0.01% Triton. Potency, µM, actives largely listed as inhibitors. 0.43% of 200,000 active. P25779; also: nearly all actives have a fitted effect of over 40% in size
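Cruzain (1.5 nM) preincubated 15 min at RT with compound in 100 mM sodium acetate pH 5.5, 5 mM DTT, 0.01% Triton X-100. Reaction started with 2 uM Z-FR-AMC; AMC fluorescence (ex 360/em 450 nm) change over 60 s gave rate.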
Large screens that a line does not name were inactive; ! = a repeat was not active. Calls follow the shape of the dose curve; as a rule, active = well fitted curve in the direction sought with a large enough effect; inconclusive = small, poorly fitted or top-dose-only effect, or another doubt; inactive = no such curve, though single readings can be large; an effect the other way counts as inactive or inconclusive.

CCN(CC)S(=O)(=O)c1ccc(C(=O)NCCSc2c[nH]c3ccccc23)cc1	none
O=C(COc1ccccc1-c1ccccc1)N/N=C/c1ccc2ccccc2c1	Cruzain noTriton 20µM
Cc1cc(NC(=O)Nc2nc3c(s2)CCCCCC3)ccc1Br	none
COc1ccc(OC)c(NC(=S)N(CCc2c(C)[nH]c3ccccc23)Cc2cccs2)c1	Cruzain noTriton inconclusive
O=C(Nc1ccc2c(c1)OCCO2)c1c(F)cccc1F	none
CC1Cc2ccccc2N1C(=O)CSc1nnc(NC(=O)Cc2cccs2)s1 (stereo not drawn)	Cruzain noTriton 25.1µM, Cruzain Triton 15.8µM
COc1ccc(Cl)cc1Nc1nc(-c2sc(NC(=O)C(C)(C)C)nc2C)cs1	none
COc1cccc(CNC(=O)C2CCN(c3nnc(-n4c(C)ccc4C)s3)CC2)c1OC	none
Cc1cc(F)ccc1S(=O)(=O)Nc1ccccc1C(=O)Nc1ccccc1-c1nc2ccccc2[nH]1	none
CCN(CC)S(=O)(=O)c1ccc(C(=O)NCCSc2c(-c3ccc(C)cc3)[nH]c3ccccc23)cc1	Cruzain noTriton 25µM
CCCn1c(O)c(/C=C2\C=NN=C2c2ccccc2)sc1=S	none
N#CCc1c(C#N)c(N)nc(N2CCN(Cc3ccc4c(c3)OCO4)CC2)c1C#N	none
O=C(CSc1nc2c(oc3ccccc32)c(=O)[nH]1)Nc1cccc(Cl)c1	Cruzain noTriton 7.9µM
COc1ccc2c(c1)O[C@H](c1ccc3c(c1)OCO3)[C@@H](OC(=O)Nc1ccc(OC(F)F)cc1)C2=O	none
Cc1nn(C(C)C(=O)Nc2ccccc2C(F)(F)F)c(=O)c2c1sc1ccccc12 (stereo not drawn)	none
Cc1cccc(NC(=O)COC(=O)CNC(=O)C2CCCCC2)c1	Cruzain noTriton 7.94µM, Cruzain Triton 7.08µM
CCCCCn1c(CCCNC(=O)c2cccc(C)c2)nc2ccccc21	Cruzain noTriton inconclusive
Cc1cccc(NC(=O)CSc2nc3c(oc4ccccc43)c(=O)n2C(C)C)c1	none
CC(C)CCSc1nnc2n(-c3ccccc3)c(=O)c3c4c(sc3n12)CC(C)CC4 (stereo not drawn)	none
CCOC(=O)c1ccc(N2C(=O)c3[nH]nc(-c4ccccc4)c3C2c2ccc(CC)cc2)cc1 (stereo not drawn)	Cruzain noTriton 12.6µM
Cc1cccc(CSc2ncc(Cl)c(C(=O)Nc3sc4c(c3C(N)=O)CCCC4)n2)c1	none
CCc1ccc(NC(=O)Cn2nnc(C(=O)NCc3ccc(C)cc3)c2N)cc1	Cruzain noTriton 20µM
COc1ccccc1NC(=O)NCc1ccc2c(c1)OCO2	none
Cc1ccc(Cl)cc1N1CCN(S(=O)(=O)c2cccc(S(=O)(=O)N3CCCC3)c2)CC1	Cruzain noTriton inconclusive
COc1ccc(/C=c2\s/c(=C/C(=O)c3ccc(C)cc3)[nH]c2=O)c(OC)c1	Cruzain noTriton 25.1µM
CCc1ccc2[nH]c(=O)c(CN(Cc3ccc(OC)cc3)Cc3nnnn3CCOC)cc2c1	Cruzain noTriton inconclusive
CCOC(=O)c1ccc(NC(=O)CCn2ccc(C)n2)cc1	none
C=CCn1c(C)cc(C(=O)COC(=O)C2CC(=O)N(Cc3ccccc3)C2)c1C (stereo not drawn)	none
O=C(Nc1ccccc1)Nc1nnc(/C=C/c2ccccc2Cl)s1	Cruzain noTriton 25µM
C=Cn1ccnc1P(=S)(c1ccc(N(C)C)cc1)c1nccn1C=C	Cruzain noTriton inconclusive
O=c1cc(CSc2nnnn2-c2ccccc2)nc2scc(-c3ccccc3)n12	Cruzain noTriton 25µM
O=C(Nc1ccc(Br)cc1)c1cc(S(=O)(=O)N2CCc3ccccc32)ccc1F	none
CNC(=S)N/N=C/c1cn(CCOc2cccc(OC)c2)c2ccccc12	Cruzain noTriton 25.1µM
O=C(NC(Nc1cc(C(F)(F)F)ccc1Cl)C(=O)c1ccccc1)c1ccccc1 (stereo not drawn)	Cruzain noTriton inconclusive
O=C(C/C=N/OCc1c(Cl)cccc1Cl)c1cnc(-c2ccccc2)s1	Cruzain noTriton 13µM
COc1ccccc1OCCSc1nc(-c2ccc(C(C)(C)C)cc2)nc2cc(=O)[nH]n12	none
Cc1cc(C)n2nc(CNC(=O)c3ccc(Cl)cc3)nc2n1	none
COc1ccc(N=C2NC(=O)S/C2=C\c2ccc(N(C)C)cc2)cc1	Cruzain noTriton inconclusive
Cc1cc2ccccc2n1CCNC(=O)C1CCCC1	none
CCc1ccc(NC(=O)CSc2nnc(COc3ccc4c(c3)CCCC4)o2)cc1	Cruzain noTriton 16µM
CC(C)[C@H](NC(=O)OCc1ccccc1)C(=O)OCC(=O)Nc1c(F)cccc1F	Cruzain noTriton inconclusive, Cruzain Triton 14.1µM
O=C(CCCCCn1c(=O)c2sccc2n(CC(=O)Nc2cc(C(F)(F)F)ccc2Cl)c1=O)NCc1ccccc1Cl	Cruzain noTriton 16µM
CCN(CC)Cc1c(O)c(Cl)cc2c3c(c(=O)oc12)CCCC3	Cruzain Triton inconclusive
COc1cc(/C=C(/C#N)c2ccc(C)cc2)ccc1Oc1ccc([N+](=O)[O-])cn1	Cruzain noTriton 25µM
COc1cc(C(CC(=O)Nc2cccc(C(C)=O)c2)N2Cc3ccccc3C2=O)cc(OC)c1OC (stereo not drawn)	Cruzain noTriton inconclusive
O=C(c1ccc2c(c1)OCCO2)N(Cc1cccnc1)c1nc2c(F)cccc2s1	none
CC(NC(=O)COC(=O)c1cc(NS(=O)(=O)c2ccc(Cl)c([N+](=O)[O-])c2)ccc1O)C1CC2CCC1C2 (stereo not drawn)	Cruzain noTriton 6.3µM
CCOC(=O)c1sc(Nc2nc3ccc(OC)cc3s2)cc1C	Cruzain noTriton inconclusive
Cc1ccc(S(=O)(=O)NCCc2nnc3ccc(SCC(=O)Nc4c(C)cc(C)cc4C)nn23)cc1	none
N#Cc1cccc(NC(=O)c2nc(-c3ccccc3)n(-c3ccccc3)n2)c1	none
CCOc1ccc(N(CC)S(=O)(=O)N2CCCC(C(=O)NCc3ccccc3OCC)C2)cc1 (stereo not drawn)	none
Cc1ccc2sc(NC(=O)c3ccc(N4C(=O)CCC4=O)cc3)nc2c1C	Cruzain noTriton inconclusive
COc1cccc(-c2nn3c(-c4ccccn4)nnc3s2)c1	none
CCCCN1C(C(=O)c2ccccc2)=C(OC(C)=O)c2ccccc2S1(=O)=O	none
CCOC(=O)c1c(NC(=O)C(=O)N/N=C(\C)c2ccc(OC)cc2)sc2c1CCCCC2	none
CN(C)c1ccc(NC(=O)c2ccc([N+](=O)[O-])cc2Cl)cc1	Cruzain noTriton inconclusive
Cc1cccc(CN2C(=O)N/C(=C/c3cc(C)n(-c4ccccn4)c3C)C2=O)c1	Cruzain noTriton 25.1µM
C/C(=N\NC(=O)c1ccc(CN(C)S(=O)(=O)c2ccc(C)cc2)cc1)c1ccc(OC(F)F)cc1	none
Nc1nnc(CC(=O)N/N=C/c2ccc(-c3ccccc3)o2)s1	none
CC(C)(C)c1ccc(C(=O)N2CCC(c3nc4ccccc4o3)CC2)cc1	none
CSc1ccc(C2c3c(-c4ccccc4O)n[nH]c3C(=O)N2Cc2ccncc2)cc1 (stereo not drawn)	none
CCN(C(=O)C(=O)Nc1ccc2nc3n(c(=O)c2c1)CCCCC3)c1ccc(F)cc1	none
N[C@@H](Cc1cc(I)c(Oc2ccc(O)c(I)c2)c(I)c1)C(=O)O	Cruzain noTriton 13µM!, Cruzain Triton inconclusive
COc1cc(/C=N/NC(=O)COc2c(C)cc([N+](=O)[O-])cc2C)ccc1OC(=O)c1ccccc1	Cruzain noTriton 25.1µM
CCOC(=O)c1ccc(-n2c(N)c(C(=O)OC)c3nc4ccccc4nc32)cc1	none
COC(=O)c1c(NS(=O)(=O)c2ccc3ccccc3c2)sc2c1CCCC2	Cruzain noTriton inconclusive
